# Test results taken from PubChem BioAssay (EPA / NIEHS).
# Activity calls are given as the source filed them. How the source made its calls: active means hit-call score of the fitted dose curve at least 0.9, where 1 is the maximum; inactive means score below 0.9.
# Assays:
# [1] = ATG_Ets_CIS: Attagene CIS-FACTORIAL HepG2 Assay for human Erythroblast Transformation Specific (ETS) (AID 2282941); conditions: HepG2 ETS cis-reporter transcription, actives raise or lower the signal
# Outline: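 HepG2 cells transfected with multiple cis-regulated reporter units measuring endogenous ETS-driven transcription, 24 h after dosing. Reporter mRNA quantified by RT-PCR with capillary electrophoresis; bidirectional fit relative to DMSO.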
# [2] = target: Hepatocyte nuclear factor 3-beta (Homo sapiens) (UniProt Q9Y261); experiment: ATG_FoxA2_CIS: Attagene CIS-FACTORIAL HepG2 Assay for human Forkhead box A2 (FOXA2) (AID 2282942); conditions: HepG2 cis-reporter transcription factor activity, 24 h; actives raise or lower the signal
# Outline: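 Multiplexed cis-element reporter assay in transiently transfected HepG2. Twenty-four hours post-dosing, RNA was reverse-transcribed, amplified, FAM-labelled, HpaI-digested and separated by CE. Activity gain or loss relative to DMSO.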
# [3] = ATG_FoxO_CIS: Attagene CIS-FACTORIAL HepG2 Assay for human Forkhead box O (FoxO) (AID 2282943); conditions: HepG2 Attagene cis-reporter, FoxO element, mRNA; actives raise or lower the signal
# Outline: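 Endogenous transcription factor activity read from multiplexed cis-promoter reporter transcripts in transiently transfected HepG2, 24 h after dosing. Reporter RNA measured via RT-PCR plus capillary electrophoresis of FAM-labeled products; gain or loss relative to DMSO.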
# [4] = ATG_GATA_CIS: Attagene CIS-FACTORIAL HepG2 Assay for human GATA Binding Protein (AID 2282944); conditions: HepG2 GATA cis-element reporter, Attagene multiplex mRNA; actives raise or lower the signal
# Outline: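 Transfected cis-reporter HepG2 cells were treated with chemicals for 24 hours. Total RNA was then converted to cDNA, amplified with reporter-specific primers and analysed by fluorescent capillary electrophoresis, using DMSO-treated wells as baseline.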
# [5] = ATG_GLI_CIS: Attagene CIS-FACTORIAL HepG2 Assay for human Zinc Finger Protein GLI1 (AID 2282945); conditions: HepG2, Attagene cis-factorial reporter mRNA, GLI element; actives raise or lower the signal
# Outline: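 Bidirectional curve fits relative to DMSO, using reporter mRNA levels from RT-PCR plus capillary electrophoresis. Cells were HepG2 transiently carrying cis-regulated reporter constructs, harvested 24 h after dosing.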
# [6] = target: Bile acid receptor (Homo sapiens) (UniProt Q96RI1); experiment: ATG_IR1_CIS: Attagene CIS-FACTORIAL HepG2 Assay for human Nuclear Receptor Subfamily 1 Group H Member 4 (NR1H4), IR1 submotif (AID 2282946); conditions: IR1 reporter transcription, actives raise or lower the signal
# Outline: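 Cells (human HepG2) carry transiently transfected cis-promoter reporter transcription units. Compounds are incubated 24 h, total RNA is reverse-transcribed and amplified, and labelled fragments are resolved by capillary electrophoresis. Curves use DMSO as baseline.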
# [7] = ATG_GRE_CIS: Attagene CIS-FACTORIAL HepG2 Assay for human Glucocorticoid Response Elements (GRE) (AID 2282947); conditions: HepG2 GRE cis-reporter, Attagene multiplex mRNA; actives raise or lower the signal
# Outline: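 Transient MRTU transfection of human HepG2 liver cells; cis-regulated reporters report endogenous factors. 24 h dosing → RNA isolation → RT-PCR → 6-FAM primer extension → HpaI cut → CE fragment analysis. Bidirectional fit, DMSO negative control.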
# [8] = ATG_ISRE_CIS: Attagene CIS-FACTORIAL HepG2 Assay for human Interferon Regulatory Factor 1 (IRF1) binding to an Interferon-Stimulated Response Element (ISRE) (AID 2282948); conditions: HepG2 ISRE cis-reporter (Attagene), mRNA transcription readout; actives raise or lower the signal
# Outline: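 Transiently transfected HepG2 cells carrying cis-element reporter units, dosed 24 hours. Reporter mRNA quantified by RT-PCR, fluorescent primer extension, HpaI digestion and capillary electrophoresis. Bidirectional fitting relative to DMSO.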
# [9] = ATG_M_32_CIS: Attagene CIS-FACTORIAL HepG2 Assay for M32 Transcription Factor (Internal Marker) (AID 2282949); conditions: HepG2 Attagene cis-factorial M32 reporter, mRNA; actives raise or lower the signal;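 further: background control marker of the multiplexed CIS panel rather than a real target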
# Outline: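 Fluorescent capillary electrophoresis peaks of HpaI-digested, FAM-labelled RT-PCR reporter products give the signal. Source: transiently transfected human liver HepG2 cells, 24 h after chemical dosing; bidirectional fitting against DMSO.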
# [10] = target: Hypoxia-inducible factor 1-alpha (Homo sapiens) (UniProt Q16665); experiment: ATG_HIF1a_CIS: Attagene CIS-FACTORIAL HepG2 Assay for human Hypoxia Inducible Factor 1 (HIF1A) (AID 2282951); conditions: HepG2 Attagene cis-factorial HIF1a reporter transcription; actives raise or lower the signal
# Outline: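 Cis-element reporter constructs were transiently transfected into HepG2 cells, which were treated for 24 h; reporter RNA was reverse-transcribed, amplified, labelled and resolved by capillary electrophoresis.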
# [11] = target: Hepatocyte nuclear factor 6 (Homo sapiens) (UniProt Q9UBC0); experiment: ATG_HNF6_CIS: Attagene CIS-FACTORIAL HepG2 Assay for human Hepatocyte Nuclear Factor 6 (HNF6) (AID 2282952); conditions: HepG2 Attagene cis-factorial HNF6 reporter transcription; actives raise or lower the signal
# Outline: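 Transiently transfected HepG2 cells expressing cis-regulated reporter transcription units were exposed to chemical for 24 h in a 24-well format. Reporter transcript abundance was determined by fluorescence capillary electrophoresis.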
# [12] = target: Heat shock factor protein 1 (Homo sapiens) (UniProt Q00613); experiment: ATG_HSE_CIS: Attagene CIS-FACTORIAL HepG2 Assay for human Heat Shock Transcription Factor 1 (HSE) (AID 2282953); conditions: HepG2 HSE cis-reporter, Attagene RNA transcription; actives raise or lower the signal
# Outline: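 Liver-derived HepG2 cells carry transiently introduced multiple reporter units governed by cis promoters. Reporter RNA measured 24 h post-dose through reverse transcription, PCR amplification, fluorescent labelling and capillary electrophoresis, normalised to DMSO.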
# [13] = ATG_PBREM_CIS: Attagene CIS-FACTORIAL HepG2 Assay for human Phenobarbital-responsive Enhancer Module (PBREM) (AID 2282955); conditions: HepG2 PBREM cis-reporter, Attagene multiplexed transcription; actives raise or lower the signal
# Outline: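 Multiplexed cis-reporter readout in human hepatoma HepG2 cells; PBREM-regulated transcript quantified after 24 h exposure by fluorescent RT-PCR fragment analysis. Signal changes up or down fitted relative to DMSO.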
# [14] = target: Paired box protein Pax-6 (Homo sapiens) (UniProt P26367); experiment: ATG_Pax6_CIS: Attagene CIS-FACTORIAL HepG2 Assay for human Paired Box 6 (PAX6) (AID 2282956); conditions: HepG2 CIS-FACTORIAL PAX6 reporter transcription, RNA readout; actives raise or lower the signal
# Outline: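 HepG2 cells transiently transfected with cis-promoter-driven multiplexed reporter units sensing endogenous transcription factor activity; 24 h chemical exposure. Reporter mRNA quantified by RT-PCR, 6-FAM labelling, HpaI digestion and capillary electrophoresis; bidirectional fit versus DMSO baseline.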
# [15] = ATG_PXRE_CIS: Attagene CIS-FACTORIAL HepG2 Assay for human Pregnane X Receptor Element (PXRE) (AID 2282957); conditions: HepG2 Attagene CIS-FACTORIAL PXRE reporter, mRNA; actives raise or lower the signal
# Outline: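 Cis-element reporter mRNA in human hepatoma HepG2 cells is measured 24 h post-dosing by RT-PCR, primer-extension labeling and capillary electrophoresis; gain or loss of signal is fitted relative to DMSO.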
# [16] = ATG_PPRE_CIS: Attagene CIS-FACTORIAL HepG2 Assay for human Peroxisome Proliferator-activated Response Element (PPRE) (AID 2282958); conditions: HepG2 PPRE cis-element reporter, Attagene transcription factor profiling; actives raise or lower the signal
# Outline: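 DMSO served as negative control and baseline for bidirectional curve fitting. Signal came from PPRE-regulated reporter mRNA in HepG2 cells, measured 24 h post-dosing by RT-PCR, 6-FAM primer extension and capillary electrophoresis.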
# [17] = ATG_RORE_CIS: Attagene CIS-FACTORIAL HepG2 Assay for human RAR-related Orphan Receptor Element (RORE) (AID 2282959); conditions: HepG2 Attagene cis-factorial RORE reporter, mRNA; actives raise or lower the signal
# Outline: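 Transfect HepG2 with MRTUs; treat 24 h; extract RNA; RT with oligo(dT); PCR with reporter-specific primers; 6-FAM primer extension; HpaI digest 2 h at 37 C; capillary electrophoresis. Fit vs DMSO, bidirectional.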
# [18] = ATG_Sox_CIS: Attagene CIS-FACTORIAL HepG2 Assay for human SRY-box transcription factor (SOX) (AID 2282960); conditions: HepG2 Attagene cis-factorial SOX reporter, mRNA; actives raise or lower the signal
# Outline: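 Fluorescence-labelled cDNA fragments from reporter transcripts, sized by CE, give the signal. Cells: HepG2, transiently transfected with cis-regulated reporter units. Exposure 24 h; DMSO negative control; bidirectional curve fitting.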
# [19] = ATG_M_06_CIS: Attagene CIS-FACTORIAL HepG2 Assay for M06 Transcription Factor (Internal Marker) (AID 2282950); conditions: HepG2 Attagene CIS-FACTORIAL M06 internal marker reporter; actives raise or lower the signal
# Outline: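 Cells (HepG2, transiently carrying cis-driven reporter units) receive chemical for 24 h before RNA isolation. Reporter cDNA is PCR-amplified, FAM-labelled by primer extension, HpaI-digested and sized on a capillary analyser.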
# [20] = ATG_MRE_CIS: Attagene CIS-FACTORIAL HepG2 Assay for human Metal Responsive Element (MRE) (AID 2282954); conditions: HepG2 MRE cis-reporter transcription, Attagene multiplex; actives raise or lower the signal
# Outline: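 Transient MRTU transfection of HepG2 (FuGene 6); 24 h dosing; total RNA → oligo(dT) RT, PCR, 6-FAM primer extension, HpaI cut, CE. Bidirectional fit vs DMSO.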
# Chain of Paired box protein Pax-6 (Homo sapiens) (P26367 whole entry, looked up): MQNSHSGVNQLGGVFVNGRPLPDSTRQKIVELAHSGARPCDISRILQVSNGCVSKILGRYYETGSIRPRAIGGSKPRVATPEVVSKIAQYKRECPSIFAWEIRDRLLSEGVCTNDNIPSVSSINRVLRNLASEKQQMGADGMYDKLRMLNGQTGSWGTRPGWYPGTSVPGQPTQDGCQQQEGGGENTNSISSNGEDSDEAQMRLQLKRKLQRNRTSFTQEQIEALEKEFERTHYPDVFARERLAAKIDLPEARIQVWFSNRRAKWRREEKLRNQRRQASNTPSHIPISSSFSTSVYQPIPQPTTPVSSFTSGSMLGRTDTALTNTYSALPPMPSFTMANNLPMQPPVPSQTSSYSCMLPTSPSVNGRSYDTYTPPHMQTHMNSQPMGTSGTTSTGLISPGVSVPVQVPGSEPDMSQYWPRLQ
# Chain of Hypoxia-inducible factor 1-alpha (Homo sapiens) (Q16665 whole entry, looked up): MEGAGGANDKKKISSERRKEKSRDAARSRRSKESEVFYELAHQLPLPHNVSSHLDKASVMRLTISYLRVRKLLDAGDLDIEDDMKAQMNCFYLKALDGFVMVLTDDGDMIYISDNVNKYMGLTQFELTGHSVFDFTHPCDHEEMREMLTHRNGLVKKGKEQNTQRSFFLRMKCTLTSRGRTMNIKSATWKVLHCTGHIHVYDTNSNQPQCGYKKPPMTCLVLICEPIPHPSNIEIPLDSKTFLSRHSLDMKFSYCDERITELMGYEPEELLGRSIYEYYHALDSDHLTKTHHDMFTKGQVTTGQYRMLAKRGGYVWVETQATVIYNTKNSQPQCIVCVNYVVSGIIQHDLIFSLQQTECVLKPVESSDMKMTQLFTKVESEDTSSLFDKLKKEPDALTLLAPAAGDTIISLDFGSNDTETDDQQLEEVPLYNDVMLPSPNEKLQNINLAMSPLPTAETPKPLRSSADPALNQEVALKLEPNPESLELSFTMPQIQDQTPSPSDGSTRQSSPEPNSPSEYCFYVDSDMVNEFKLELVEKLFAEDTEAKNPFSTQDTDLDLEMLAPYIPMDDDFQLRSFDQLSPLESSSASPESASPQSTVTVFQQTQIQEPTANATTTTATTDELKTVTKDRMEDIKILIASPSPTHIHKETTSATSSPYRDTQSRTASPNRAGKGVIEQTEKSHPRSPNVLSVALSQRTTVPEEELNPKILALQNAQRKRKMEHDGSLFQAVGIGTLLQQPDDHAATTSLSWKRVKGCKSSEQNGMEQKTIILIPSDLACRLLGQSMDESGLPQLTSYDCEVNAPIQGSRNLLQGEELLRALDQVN
# Chain of Bile acid receptor (Homo sapiens) (Q96RI1 whole entry, looked up, the tested form may be a part): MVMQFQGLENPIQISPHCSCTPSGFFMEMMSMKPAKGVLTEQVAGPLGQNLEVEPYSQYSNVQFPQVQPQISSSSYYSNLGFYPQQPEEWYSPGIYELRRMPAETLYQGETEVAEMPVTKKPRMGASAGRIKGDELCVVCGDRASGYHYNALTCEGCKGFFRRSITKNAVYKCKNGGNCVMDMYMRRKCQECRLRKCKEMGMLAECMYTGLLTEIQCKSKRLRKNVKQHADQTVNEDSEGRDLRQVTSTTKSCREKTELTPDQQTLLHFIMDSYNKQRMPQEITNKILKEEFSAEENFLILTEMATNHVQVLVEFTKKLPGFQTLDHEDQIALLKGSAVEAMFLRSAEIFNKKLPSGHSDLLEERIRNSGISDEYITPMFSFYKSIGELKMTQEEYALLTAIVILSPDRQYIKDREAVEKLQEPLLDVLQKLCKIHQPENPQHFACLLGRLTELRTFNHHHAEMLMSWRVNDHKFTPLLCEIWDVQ
# Chain of Hepatocyte nuclear factor 6 (Homo sapiens) (Q9UBC0 whole entry, looked up): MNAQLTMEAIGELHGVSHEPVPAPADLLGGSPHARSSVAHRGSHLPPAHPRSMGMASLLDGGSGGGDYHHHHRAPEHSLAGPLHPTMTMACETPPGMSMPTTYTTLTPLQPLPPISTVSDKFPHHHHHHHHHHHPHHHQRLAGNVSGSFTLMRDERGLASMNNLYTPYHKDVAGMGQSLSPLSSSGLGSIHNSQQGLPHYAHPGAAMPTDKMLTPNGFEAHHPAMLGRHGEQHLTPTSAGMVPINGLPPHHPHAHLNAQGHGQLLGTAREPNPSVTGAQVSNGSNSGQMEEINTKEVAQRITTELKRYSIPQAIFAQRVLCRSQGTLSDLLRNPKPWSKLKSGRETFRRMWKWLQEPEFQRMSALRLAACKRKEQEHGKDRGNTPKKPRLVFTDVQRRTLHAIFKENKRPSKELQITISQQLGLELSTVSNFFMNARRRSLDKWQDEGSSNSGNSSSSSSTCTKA
# Chain of Hepatocyte nuclear factor 3-beta (Homo sapiens) (Q9Y261 whole entry, looked up): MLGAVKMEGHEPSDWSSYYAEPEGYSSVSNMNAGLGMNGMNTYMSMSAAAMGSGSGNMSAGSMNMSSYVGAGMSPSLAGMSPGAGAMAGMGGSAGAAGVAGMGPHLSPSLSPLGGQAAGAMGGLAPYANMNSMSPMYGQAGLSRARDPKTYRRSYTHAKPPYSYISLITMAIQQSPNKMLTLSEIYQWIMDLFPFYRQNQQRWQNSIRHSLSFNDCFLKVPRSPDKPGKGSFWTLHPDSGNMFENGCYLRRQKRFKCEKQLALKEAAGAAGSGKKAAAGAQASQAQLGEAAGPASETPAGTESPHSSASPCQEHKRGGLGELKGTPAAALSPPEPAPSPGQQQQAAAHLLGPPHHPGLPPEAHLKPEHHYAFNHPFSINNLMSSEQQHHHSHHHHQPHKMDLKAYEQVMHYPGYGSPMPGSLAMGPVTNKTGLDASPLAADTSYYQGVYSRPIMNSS
# Chain of Heat shock factor protein 1 (Homo sapiens) (Q00613 whole entry, looked up): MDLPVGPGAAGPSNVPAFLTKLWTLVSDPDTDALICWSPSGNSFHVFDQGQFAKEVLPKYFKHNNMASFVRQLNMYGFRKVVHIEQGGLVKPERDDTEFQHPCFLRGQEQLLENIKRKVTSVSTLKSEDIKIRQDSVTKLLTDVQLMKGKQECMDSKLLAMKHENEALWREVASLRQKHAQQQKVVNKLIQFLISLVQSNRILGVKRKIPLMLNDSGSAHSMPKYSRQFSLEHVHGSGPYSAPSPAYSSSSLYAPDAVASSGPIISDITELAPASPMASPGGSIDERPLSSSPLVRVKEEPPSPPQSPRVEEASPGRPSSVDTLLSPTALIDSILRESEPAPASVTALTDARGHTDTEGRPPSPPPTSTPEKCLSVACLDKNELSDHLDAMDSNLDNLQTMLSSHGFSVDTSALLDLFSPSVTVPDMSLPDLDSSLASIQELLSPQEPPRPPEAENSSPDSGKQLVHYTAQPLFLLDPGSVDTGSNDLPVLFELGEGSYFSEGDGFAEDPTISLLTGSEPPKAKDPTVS
smiles,measurement,setting,value
CC(=O)[O][Hg][c]1ccccc1,outcome,[1],inactive
same,outcome,[2],inactive
same,outcome,[3],inactive
same,outcome,[4],inactive
same,outcome,[5],inactive
same,outcome,[6],inactive
same,AC50,[7],3.71 µM (active)
same,outcome,[8],inactive
same,outcome,[9],inactive
same,outcome,[10],inactive
same,outcome,[11],inactive
same,outcome,[12],inactive
same,outcome,[13],inactive
same,outcome,[14],inactive
same,AC50,[15],3.71 µM (active)
same,outcome,[16],inactive
same,AC50,[17],3.71 µM (active)
same,outcome,[18],inactive
CCOP(=S)(OCC)Oc1nc(Cl)c(Cl)cc1Cl,outcome,[1],inactive
same,outcome,[2],inactive
same,outcome,[3],inactive
same,outcome,[4],inactive
same,AC50,[5],71.9 µM (active)
same,AC50,[6],26.4 µM (active)
same,outcome,[7],inactive
same,outcome,[9],inactive
same,outcome,[19],inactive
same,outcome,[10],inactive
same,outcome,[11],inactive
same,outcome,[12],inactive
same,AC50,[20],100 µM (active)
same,outcome,[13],inactive
same,outcome,[14],inactive
same,AC50,[15],5.24 µM (active)
same,outcome,[16],inactive
same,outcome,[17],inactive
same,outcome,[18],inactive
OCc1ccco1,outcome,[1],inactive
same,outcome,[2],inactive
same,outcome,[3],inactive
same,outcome,[4],inactive
same,outcome,[5],inactive
same,outcome,[6],inactive
same,outcome,[9],inactive
same,outcome,[19],inactive
same,outcome,[10],inactive
same,outcome,[11],inactive
same,outcome,[12],inactive
same,outcome,[20],inactive
same,outcome,[13],inactive
same,outcome,[14],inactive
same,AC50,[15],39.7 µM (active)
same,outcome,[16],inactive
same,outcome,[17],inactive
same,outcome,[18],inactive
CCOC(=O)CP(=O)(OCC)OCC,outcome,[1],inactive
same,outcome,[2],inactive
same,outcome,[3],inactive
same,outcome,[4],inactive
same,outcome,[5],inactive
same,outcome,[6],inactive
same,outcome,[8],inactive
same,outcome,[9],inactive
same,outcome,[19],inactive
same,AC50,[10],0.0931 µM (active)
same,outcome,[11],inactive
same,outcome,[12],inactive
same,outcome,[20],inactive
same,outcome,[14],inactive
same,outcome,[16],inactive
same,outcome,[18],inactive
CCOC(=O)/C=C(C)/C=C/C[C@@H](C)CCCC(C)C,outcome,[1],inactive
same,outcome,[2],inactive
same,outcome,[3],inactive
same,AC50,[4],158 µM (active)
same,AC50,[5],149 µM (active)
same,AC50,[6],41 µM (active)
same,AC50,[7],74.7 µM (active)
same,outcome,[8],inactive
same,AC50,[9],157 µM (active)
same,outcome,[19],inactive
same,AC50,[10],24.4 µM (active)
same,AC50,[11],176 µM (active)
same,AC50,[12],62.9 µM (active)
same,AC50,[13],182 µM (active)
same,outcome,[14],inactive
same,AC50,[15],2.55 µM (active)
same,outcome,[16],inactive
same,outcome,[18],inactive
O=[N+]([O-])c1ccc2c3c(cccc13)CC2,outcome,[1],inactive
same,outcome,[2],inactive
same,outcome,[3],inactive
same,outcome,[4],inactive
same,outcome,[5],inactive
same,outcome,[6],inactive
same,outcome,[7],inactive
same,outcome,[8],inactive
same,outcome,[9],inactive
same,AC50,[10],26.7 µM (active)
same,outcome,[11],inactive
same,outcome,[20],inactive
same,outcome,[14],inactive
same,AC50,[15],4.23 µM (active)
same,outcome,[16],inactive
same,outcome,[17],inactive
same,outcome,[18],inactive
C=C(C)C#N,outcome,[1],inactive
same,outcome,[2],inactive
same,outcome,[3],inactive
same,outcome,[4],inactive
same,outcome,[5],inactive
same,outcome,[6],inactive
same,outcome,[8],inactive
same,outcome,[9],inactive
same,outcome,[19],inactive
same,outcome,[10],inactive
same,outcome,[11],inactive
same,outcome,[12],inactive
same,outcome,[20],inactive
same,outcome,[13],inactive
same,outcome,[14],inactive
same,outcome,[15],inactive
same,outcome,[18],inactive
O=C(c1ccccc1)C(Cl)Cl,outcome,[1],inactive
same,outcome,[2],inactive
same,AC50,[3],26.4 µM (active)
same,outcome,[4],inactive
same,outcome,[5],inactive
same,AC50,[6],5.81 µM (active)
same,outcome,[7],inactive
same,AC50,[8],14.9 µM (active)
same,outcome,[9],inactive
same,outcome,[19],inactive
same,outcome,[10],inactive
same,outcome,[11],inactive
same,outcome,[12],inactive
same,AC50,[20],26.7 µM (active)
same,AC50,[14],26.8 µM (active)
same,outcome,[15],inactive
same,outcome,[16],inactive
same,outcome,[17],inactive
same,AC50,[18],25.7 µM (active)
